Screening results deposited in PubChem BioAssay by National Center for Advancing Translational Sciences (NCATS).
GLS inh: qHTS for Inhibitors of Glutaminase (GLS) | Glutaminase kidney isoform, mitochondrial (Homo sapiens), O94925 | GLS enzymatic activity, qHTS titration | Potency, µM (doses to about 45.5 µM), for the others: top-dose activity change, negative = inhibition, usual class: inhibitors | hit rate 0.21% among 410,000 | AID 624170, 2012; note: % is set by controls: 0 for no effect and ±100 for the full control effect
Target sequence (O94925 whole entry, looked up, canonical isoform): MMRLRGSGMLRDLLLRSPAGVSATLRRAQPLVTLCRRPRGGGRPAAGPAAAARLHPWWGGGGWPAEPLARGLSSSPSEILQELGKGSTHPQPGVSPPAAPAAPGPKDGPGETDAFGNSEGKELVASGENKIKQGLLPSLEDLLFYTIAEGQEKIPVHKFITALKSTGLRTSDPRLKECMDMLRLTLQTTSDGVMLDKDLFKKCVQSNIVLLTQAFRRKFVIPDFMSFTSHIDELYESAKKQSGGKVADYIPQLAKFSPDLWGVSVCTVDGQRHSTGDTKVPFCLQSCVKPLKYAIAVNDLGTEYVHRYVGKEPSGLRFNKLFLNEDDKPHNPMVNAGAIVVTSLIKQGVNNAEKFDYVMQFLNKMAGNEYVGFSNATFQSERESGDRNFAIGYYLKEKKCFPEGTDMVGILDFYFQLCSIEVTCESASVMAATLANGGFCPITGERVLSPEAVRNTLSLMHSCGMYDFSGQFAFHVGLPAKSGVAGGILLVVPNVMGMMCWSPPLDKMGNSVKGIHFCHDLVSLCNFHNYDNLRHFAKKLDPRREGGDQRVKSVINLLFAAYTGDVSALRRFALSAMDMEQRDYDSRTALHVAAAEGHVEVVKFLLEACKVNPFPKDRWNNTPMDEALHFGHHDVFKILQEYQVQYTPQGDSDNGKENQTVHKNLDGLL
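Enzyme dispensed in phosphate buffer (45 mM, pH 8.2, 0.02% Tween-20), compounds pinned in, then 1 mM L-glutamine solution and the glutamate oxidase–HRP–Amplex Red mix added; fluorescence read immediately and again after 30 min at room temperature.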
BAZ2B block: qHTS Assay for Inhibitors of BAZ2B. Bromodomain adjacent to zinc finger domain protein 2B (Homo sapiens), Q9UIF8. AlphaScreen BAZ2B-H3K14Ac peptide displacement. Potency, µM (doses to about 114 µM), for the others: top-dose activity change, negative = inhibition, actives largely listed as inhibitors. hit rate 4.4% among 360,000. AID 504333, 2011; note: % is set by controls: 0 for no effect and ±100 for the full control effect; nearly all actives have a fitted effect of over 60% in size
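AlphaScreen displacement: compounds (up to 110uM) incubated 30 min at room temperature with a preformed 50 nM BAZ2B/50 nM biotinylated H3K14Ac peptide complex in PBS pH 7.4 with Tween-20. Donor and acceptor beads at 10 ug/mL final added, 20 min light-protected before reading.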
G9a inh: qHTS Assay for Inhibitors of Histone Lysine Methyltransferase G9a. Histone-lysine N-methyltransferase EHMT2 (Homo sapiens), Q96KQ7. G9a H3K9 monomethylation, AlphaScreen, 2 h. Potency, µM (doses to about 102 µM), without a hit: at the top dose activity, negative = inhibition, usual class: inhibitors. hit rate 8.8% among 350,000. AID 504332, 2011; note: % is set by controls: 0 for no effect and ±100 for the full control effect; nearly all actives have a fitted effect of over 75% in size
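Using a bead-based AlphaScreen, monomethylated H3K9 product from 2 h room-temperature reactions (G9a 20 nM, peptide 500 nM, SAM 20 uM) was detected with 0.5 ug/mL rabbit anti-H3K9me1 antibody.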
HP1b binding inh: HTS for Inhibitors of HP1-beta Chromodomain Interactions with Methylated Histone Tails; Chromobox protein homolog 1 (Homo sapiens), P83916; Potency, µM (series often up to 114 µM), inactives show at the top dose activity change, negative = inhibition, hits mostly inhibitors; hit rate 0.56% among 390,000; AlphaScreen HP1-beta / biotin-H3K9me3 peptide binding; note: nearly all actives have a fitted effect of over 70% in size
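AlphaScreen: HP1-beta (50 nM) preformed 30 min with biotin-H3(1-18)K9me3 peptide (50 nM) in PBS pH 7.4, 0.01% Tween-20. Compound added for 30 min at RT, then streptavidin donor/nickel chelate acceptor beads (10 ug/mL) for 30 min.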
JMJD2A Tudor inh: qHTS Assay for Inhibitors of JMJD2A-Tudor Domain; AlphaScreen JMJD2A-Tudor / H3K4me3 peptide binding; hit rate 4.4% among 390,000; Potency, µM (top dose mostly 114 µM), inactives show at the highest dose activity change, negative = inhibition, most hits filed as inhibitors; Lysine-specific demethylase 4A (Homo sapiens), O75164; note: % is set by controls: 0 for no effect and ±100 for the full control effect; nearly all actives have a fitted effect of over 50% in size
The depositor's hits bear a star; ? = inconclusive; . = not tested or not shown; ! = not active in a repeat; [ ] = dose if it differs, or a comment. An excerpt weighted towards active compounds, which were near 10% of everything screened. Calls come from the whole dose curve; as a rule, active = well fitted curve in the direction sought with a large enough effect; inconclusive = small, poorly fitted or top-dose-only effect, or another doubt; inactive = no such curve, though single readings can be large; an effect the other way counts as inactive or inconclusive. Potency is the fitted concentration of half-maximal effect.

SMILES	GLS inh	BAZ2B block	G9a inh	HP1b binding inh	JMJD2A Tudor inh
COc1cccc2oc3ccc(C#Cc4ccccn4)cc3c(=O)c12	0%	-8%	50µM*	30%	-15%
CCn1cc(SCC(N)=O)c2ccccc21	2%	10%	?	46%	-3%
O=C(CSc1nnc(NC2CC2)s1)Nc1ccc(N2CCOCC2)cc1	18%	2%	11%[2.33 µM]	27%	-11%
CCN(CCCNC(=O)c1ccc(Sc2ccc(Cl)cc2)c(NC(C)=O)c1)c1cccc(C)c1	7%	?	13µM*	?	?
CCN(CC)C(=O)c1sc(NC(=O)c2ccc3c(c2)OCO3)c(C(N)=O)c1C	0%	-10%	.	14%	6%
C=CCNc1nc(C)c(C(C)=O)cc1C#N	-2%	50µM*	11%	47%	1%
CCOC(=O)c1noc2nc(C)n(Cc3cccc([N+](=O)[O-])c3)c(=O)c12	-12%	18%	0%[59 µM]	49%[57 µM]	-5%
Brc1cccc(CN2CCCCCC2)c1	9%	?	25µM*	?	20µM*
CN(C)CCCN1c2ccccc2Sc2ccc(Cl)cc21	-2%	40µM*	71µM*!	?	20µM*
Cc1nc(N)sc1-c1csc(Nc2cccc(C(=O)O)c2)n1	-14%	50µM*	45µM*	-1%	?
COC(=O)c1ccccc1-c1ccc(/C=N/Nc2nc(N3CCCC3)nc(N3CCCC3)n2)o1	-11%	-14%	.	19%	-15%
CC(Cc1n[nH]c(=S)n1N)c1ccccc1 (stereo unspecified)	30%	15%	7.9µM*	?	3.2µM*
COc1ccccc1NC(=O)c1cc2cc(Br)ccc2cc1O	-4%	50µM*	?	4%	?
O=C(c1ccc2c(c1)OCO2)C1CCCN(Cc2cc(F)ccc2-n2cccn2)C1 (stereo unspecified)	3%	-31%	?	46%	-5%
COc1ccc(NC(=S)NNC(=O)COc2ccc(Cl)cc2Cl)cc1	12%	-30%	20µM*	-26%	?
CC(C)CNC(=O)c1cc2nc(C3CC3)cc(C(F)(F)F)n2n1	-2%	.	.	32%	-8%
CCc1ccc(Nc2nc3ccccc3c(=O)s2)cc1	5%	-2%	-5%[59 µM]	39%	-1%
COc1cc(C2C(C(=O)c3cccs3)=C(O)C(=O)N2c2cc(C)on2)ccc1O (stereo unspecified)	46%	?	50µM*	18%	?
CCN(CC)S(=O)(=O)c1ccc(C(=O)NCC(=O)NC2CC2)cc1	-3%	11%	1%	-18%	?
COc1ccc(-c2cc3ccccc3n2CC(O)CN2CCC(C)CC2)cc1 (stereo unspecified)	7%	50µM*	?	?	18µM*
Cc1cc2ccccc2n1CCNC(=O)C1CCCC1	8%	-21%	-11%	12%	-20%
Cc1ccc(C2=NN=C(NC(=O)CSc3nncn3C)SC2)cc1	?	-13%	22µM*	35µM*	?
Cc1ccc(S(=O)(=O)c2nc(-c3ccccc3)oc2N2CCC(C(N)=O)CC2)cc1	-6%	?	.	6%	-20%
CC1CCC2(CC1)NC(=O)N(CC(=O)Nc1nc(-c3ccc(F)cc3)cs1)C2=O (stereo unspecified)	9%	-3%	50µM*	12%	5%
O=C(CN1CCCc2ccccc21)NC(=O)NC1CCCCC1	1%	?	71µM*	?	32µM*
SMILES	GLS inh	BAZ2B block	G9a inh	HP1b binding inh	JMJD2A Tudor inh
CCOc1ccc(-c2c(C(=O)N/N=C/C3CC=CCC3)nnn2-c2nonc2N)cc1 (stereo unspecified)	-1%	79µM*	6%	51%	-21%
Cc1ccc(S(=O)(=O)Nn2c(C)nnc2-n2nc(C)cc2C)cc1	0%	71µM*	-42%[59 µM]	5%	50µM*
CSCc1cccc(C(=O)OC(C)C(=O)Nc2c(C)n(C)n(-c3ccccc3)c2=O)c1 (stereo unspecified)	2%	7%	8.9µM*	39%	5%
COc1ccc(C(=O)NNC(=O)C(Cc2ccc(O)cc2)NC(=O)c2ccccc2NC(=O)c2ccc(OC)cc2)cc1 (stereo unspecified)	12%	-8%	-49%	7%	-32%
O=C1c2ccccc2C(=O)N1CCCCN(C(=O)c1cc2ccccc2oc1=O)c1ccc(Cl)cc1	1%	-2%	4%	31%	-14%
Clc1cccc(-c2ccc(C=Nc3ccc(N4CCOCC4)cc3)o2)c1Cl	37%	18µM*	14µM*	-15%	25µM*
